About 18,000 (5.8%) of roughly 310,000 compounds were called active. Entries that show only a call come without a potency. Not shown: some 22% with an inconclusive outcome. Only a selection was taken, and actives are over-represented in it overall. Unmarked numbers belong to inactive results. Calls follow the shape of the dose curve; as a rule, active = well fitted inhibition curve with a large enough effect; inconclusive = small, poorly fitted or top-dose-only effect, or another doubt; inactive = no such curve, though single readings can be large or run the other way.
Potency is read from the fitted curve at half-maximal effect.

A short description of the test: Primary qHTS for delayed death inhibitors of the malarial parasite plastid, 48 hour incubation. The settings on record: P. falciparum luciferase growth in erythrocytes; series mostly up to 28.7 µM. The method in brief: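 Erythrocytes infected with P. falciparum carrying an integrated firefly luciferase reporter (2% hematocrit, 0.1% parasitemia final) were exposed to compounds in RPMI 1640 with 0.5% Albumax at 37 C, 5% CO2. Growth inhibition was scored as reduced luminescence.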
(In general: In qHTS, concentration-response curves come from the screen itself.)
Take `Cn1c(SCC(=O)N2CCCC2)nnc1-c1cccs1`: the Potency entry is “inactive”.

Regarding `CC1=CC(C)(C)Nc2ccc(OC(=O)CN3C(=O)C4CCCCC4C3=O)cc21` (stereo not given), the Potency was 10.4 µM (active).

`Nc1ccc(Nc2cc(O)c3ncccc3c2)cc1`: the Potency is 10.4 µM (active).

Regarding `O=C(NNC(=O)C(O)c1ccccc1)NC1CCCCC1` (stereo not given), the Potency result is “inactive”.

As to `CCN1CCN(c2ccc([N+](=O)[O-])cc2C#N)CC1`, the Potency is 4.15 µM (active).

`O=[N+]([O-])c1ccc(N=Cc2c(O)ccc3ccccc23)cc1`: the Potency result was “inactive”.

Consider `Cc1ccc(N=C2SCCCN2C(=O)c2cccc(N3C(=O)CCC3=O)c2)cc1Cl`, for which the Potency result was “inactive”.

Consider `O=C(Nc1cccnc1)c1cccc(S(=O)(=O)N2CCCC2)c1`, for which the Potency entry was “inactive”.

`Cc1c(S(=O)(=O)N2CC(C)CC(C)C2)c(=O)n(C)c(=O)n1C` (stereo not given): the Potency result was “inactive”.

For `Oc1ccc(N=Cc2c(O)ccc3ccccc23)cc1`, the Potency was 9.28 µM (active).

For the compound `C=CCn1c(SCC(=O)NCCCO)nc2sc3c(c2c1=O)CCC3`, the Potency result was “inactive”.

For the compound `Cc1cc2nc(-c3ccc(NC(=O)c4cccnc4)cc3)oc2cc1C`, the Potency result is “inactive”.

For the compound `O=C(Nc1ncccc1O)c1ccc(C(=O)c2ccccc2)cc1`, the Potency is 0.738 µM (active).

`COC(=O)c1cnc(Nc2cc(C)ccc2OC)c2ccccc12`: the Potency is 10.4 µM (active).

For the compound `O=C(NCc1ccccc1Cl)C1CCN(c2ncnc3c2nc2n3CCCCC2)CC1`, the Potency entry was “inactive”.

In the case of `N#CCCN(C(=O)COC(=O)c1ccc(S(=O)(=O)N2CCCCCC2)cc1)c1ccccc1`, the Potency result was “inactive”.

For the compound `CN(CC(=O)NCc1cccnc1)S(=O)(=O)c1cc(Cl)ccc1Cl`, the Potency result is “inactive”.

Regarding `Cc1nc(/N=C(\N)NC(=O)NC2CCCCC2)nc2ccccc12`, the Potency was 2.94 µM (active).

For `O=C(Cc1ccsc1)N1CCN(S(=O)(=O)c2cc(C(F)(F)F)cc(C(F)(F)F)c2)CC1`, the Potency entry is “inactive”.

`CN1CCN(C(=S)SCC(=O)Nc2ccc(Cl)cc2C(=O)c2ccccc2)CC1`: the Potency result was “inactive”.

In the case of `COc1ccc(OC)c(NC(=O)CSc2nc3cccnc3n2C)c1`, the Potency result is “inactive”.

`CC1CCN(S(=O)(=O)c2ccc(S(=O)(=O)NCc3ccco3)cc2)CC1`: the Potency entry was “inactive”.

`O=C(CCNC(=O)c1ccccc1)Nc1nc2ccccc2s1`: the Potency entry was “inactive”.

Turning to `Cn1c(C(=O)NCCCN2CCN(c3cccc(Cl)c3)CC2)cc2c(=O)n(C)c3ccccc3c21`, the Potency result was “inactive”.

Consider `O=C(NC(=O)c1ccccc1)Nc1ccccc1O`, for which the activity change, negative = inhibition was -2.78% [at 0.00184 µM].

With `Cc1cccc2c1cnn2C(=O)CCC(=O)NC1CCCCC1`, the Potency result is “inactive”.

In the case of `COCC(=O)N1CCc2ccc(NC(=O)c3ccccc3Cl)cc2C1`, the Potency entry was “inactive”.

`CC(C)c1nc(SCC(=O)Nc2cccc(C(=O)O)c2)c2c3c(sc2n1)CCCC3`: the Potency entry is “inactive”.

On to `CCOc1ccc(N2C(=O)CC(N(CCc3ccc(OC)c(OC)c3)C(=S)Nc3ccccc3)C2=O)cc1` (stereo not given), for which the Potency is 10.4 µM (active).

Regarding `S=c1[nH]ccn1-c1ccc(Cl)cc1`, the Potency entry was “inactive”.

Regarding `N#Cc1c(-c2ccccc2)nc(SCc2ccc([N+](=O)[O-])cc2)[nH]c1=O`, the Potency result was “inactive”.

As for `CCOc1ccc(S(=O)(=O)N2CCC(C(=O)NCC(=O)Nc3cccc(Cl)c3C)CC2)cc1`, the Potency entry is “inactive”.

Take `O=C(N/N=C/c1ccccn1)c1ccc(S(=O)(=O)N2CCCCCC2)cc1`: the Potency entry was “inactive”.

For `CCOc1ccc(S(=O)(=O)Nc2cccc(C(=O)NCC3(N4CCCCC4)CCCCC3)c2)cc1`, the Potency was 14.7 µM (active).

Regarding `CC(=O)Nc1ccc(-c2nc3ccccc3o2)cc1`, the Potency entry is “inactive”.

Turning to `COc1ccc(N=Nc2c(-c3ccc(OC)cc3)[nH]oc2=O)cc1`, the Potency entry is “inactive”.

On to `OCC1(Cc2ccccc2C(F)(F)F)CCN(Cc2cccc3cnccc23)CC1`, for which the Potency is 11.7 µM (active).

As to `CCOCC(=O)Nc1sc2c(c1C(=O)OCC)CCCC2`, the Potency entry is “inactive”.

Turning to `Cc1c(C(=O)NC2CCCCC2)oc2ccccc12`, the Potency result was “inactive”.

As to `CCn1c(SCC(=O)NC2CC2)nnc1-c1ccccc1OC`, the Potency entry was “inactive”.

With `S=c1[nH]cc(-c2ccc(Cl)cc2)n1-c1ccccc1`, the Potency was 1.85 µM (active).

Consider `Cc1ccc(Cl)cc1N1CCN(C(=O)c2cccc3c(=O)c(C)c(-c4ccccc4)oc23)CC1`, for which the Potency is 9.28 µM (active).

`Cc1ccc(CNC(=O)C(=O)c2cn(CC(=O)N3CCOCC3)c3ccccc23)cc1`: the Potency entry was “inactive”.

For the compound `O=C(O)C1CCCCC1C(=O)N1CCN(S(=O)(=O)c2ccc(F)cc2)CC1` (stereo not given), the Potency entry was “inactive”.

In the case of `CC(=O)NCCn1c(SCC(=O)Nc2ccc(C)cc2)nc2ccccc2c1=O`, the Potency entry is “inactive”.

Regarding `CCn1c(CN2C(=O)CSc3ccccc32)n[nH]c1=S`, the Potency result is “inactive”.

As for `COc1ccc(NC(=O)CSc2nnc(Cc3ccccc3)c(=O)n2N)cc1`, the Potency entry was “inactive”.

As for `CC(=O)NS(=O)(=O)c1ccc2c(c1)Cc1cc(S(=O)(=O)NC(C)=O)ccc1-2`, the Potency result was “inactive”.

Turning to `C=CCOc1ccc(/C=C/C(=O)OC(C)C(=O)Nc2ccc(NC(C)=O)cc2)cc1` (stereo not given), the Potency entry is “inactive”.

For `O=C(Nc1ccc(OCC(=O)N2CCOCC2)cc1)c1cc(F)c(F)cc1Cl`, the Potency entry was “inactive”.

For the compound `COc1ccc(CCNC(=O)COC(=O)Cc2cccc(F)c2)cc1`, the Potency entry was “inactive”.

As for `CCCn1c(N)c(C(=O)CSc2nnc3n2CCCCC3)c(=O)[nH]c1=O`, the Potency entry is “inactive”.

Take `CCOc1ccc(S(=O)(=O)NCCC(=O)N2CCCCCCC2)cc1`: the Potency result was “inactive”.

`C#CCOCCOCCOCCNc1nc(N2CCN(C(=O)[C@H](C(C)C)n3cc(CCO)nn3)CC2)nc(N2CCN(C(=O)[C@H](C(C)C)n3cc(CCO)nn3)CC2)n1`: the Potency result was “inactive”.

For the compound `O=S(=O)(NCCc1ccc(Cl)cc1)c1cccs1`, the Potency entry is “inactive”.

Source of the values: PubChem BioAssay AID504832 (National Center for Advancing Translational Sciences (NCATS), 2011).
